# Measurements: PubChem BioAssay (EPA / NIEHS)
# Records with an inconclusive call do not appear. Active and inactive are the calls of the source. How the source made its calls, unless noted: active means hit-call score of the fitted dose curve at least 0.9, where 1 is the maximum; inactive means score below 0.9.
# Columns and labels:
# [1] = CCTE_Shafer_MEA_acute_burst_duration_mean: CCTE's Neural Acute Assay for Mean Burst Duration, Shafer Lab (AID 2284014);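 further: hits are decreases in mean burst duration relative to DMSO controls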
# Method in brief: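 Read-out is the per-well percent change in mean burst duration (first to last spike within a single-electrode burst) between 40-min recordings before and after compound. Cultures were primary rat cortical neurons on MEAs, dosed at 0.03-40 uM on DIV 13 or 15.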
# [2] = CCTE_Shafer_MEA_acute_interburst_interval_mean: CCTE's Neural Acute Assay for Mean Interburst Interval, Shafer Lab (AID 2284016);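 further: percent change of mean interburst interval versus each well's own pre-dose baseline; curves fitted for decrease in interburst interval relative to DMSO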
# Method in brief: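 Primary rat cortical neurons on 16-electrode MEA wells were recorded 40 min at baseline on DIV 13 or 15, then 40 min after compound (0.03-40 uM), at 37 C. Value is percent change in mean interburst interval per well, DMSO as negative control.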
# [3] = CCTE_Shafer_MEA_acute_burst_percentage_mean: CCTE's Neural Acute Assay for Percentage of Spikes in a Burst, Shafer Lab (AID 2284017);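 on AC50: curve fitted for loss of signal so potency reflects decreased burst percentage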
# Method in brief: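 Primary rat cortical neurons on 16-electrode MEA wells; 40 min baseline recorded at DIV 13 or 15, then 40 min after compound (0.03-40 uM) at 37 C. Well-mean fraction of spikes in single-electrode bursts; percent change from baseline, DMSO as negative control.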
# [4] = CCTE_Shafer_MEA_acute_burst_percentage_std: CCTE's Neural Acute Assay for Standard Deviation of Burst Percentage, Shafer Lab (AID 2284018);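 further: fitted in the negative direction so actives lower burst percentage SD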
# Method in brief: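 Value is percent change from baseline in the across-electrode SD of spikes-in-bursts percentage, wells with >/= 10 active electrodes. Acute 40-min exposure to 0.03-40 uM on DIV 13 or 15 rat cortical cultures, recorded at 37 C after 40-min baseline.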
# [5] = CCTE_Shafer_MEA_acute_per_network_burst_spike_number_mean: CCTE's Neural Acute Assay for Average Number of Spikes in a Network Burst, Shafer Lab (AID 2284019);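 on AC50: curve fitted for loss of signal so actives reduce spikes per network burst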
# Method in brief: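 Read-out is mean spike count per network burst, taken as percent change between a 40-min pre-exposure and a 40-min post-exposure recording per well. Rat primary cortical neurons on MEAs at 37 C, DIV 13 or 15; compounds at 0.03-40 uM.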
# [6] = CCTE_Shafer_MEA_acute_per_network_burst_spike_number_std: CCTE's Neural Acute Assay for Standard Deviation of Number of Spikes in a Network Burst, Shafer Lab (AID 2284020);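 further: fitted for decrease in spike-number SD versus DMSO so actives lower it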
# Method in brief: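 Spontaneous network activity of primary rat cortical neurons is recorded extracellularly before and after a 40-min compound exposure (0.03-40 uM) at 37 C. The endpoint is the well's percent change in burst spike-number SD.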
# [7] = CCTE_Shafer_MEA_acute_per_network_burst_electrodes_number_mean: CCTE's Neural Acute Assay for Mean Number of Electrodes in a Network Burst, Shafer Lab (AID 2284021);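 further: curves fitted for decreases only so hits reduce electrodes per burst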
# Method in brief: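 Readout: % change in mean electrodes active per network burst, post- vs pre-treatment, each well. Spikes detected at 8x rms noise after 300-5000 Hz band-pass; rat cortical cultures, DIV 13/15, compounds 0.03-40 uM, DMSO baseline.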
# [8] = CCTE_Shafer_MEA_acute_network_burst_percentage: CCTE's Neural Acute Assay for Percentage of Network Bursts, Shafer Lab (AID 2284022);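 further: curves fitted for loss so actives lower network burst percentage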
# Method in brief: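 Rat cortical cultures, DIV 13/15; 20 min equilibration, 40 min baseline, compound 0.03-40 uM, 40 min recording, 37 C. Spikes: 300-5000 Hz band-pass, threshold 8x rms noise. Readout: % change in network-burst spike fraction; loss direction vs DMSO.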
# [9] = CCTE_Shafer_MEA_acute_cross_correlation_area: CCTE's Neural Acute Assay for Area of Cross Correlation, Shafer Lab (AID 2284024);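 further: area under pooled inter-electrode spike cross-correlation near zero lag as percent change from own baseline; curves fitted for loss of cross-correlation area so actives lower synchrony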;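 on outcome: rat primary cortical neuron networks on 48-well MEA at DIV 13 or 15 with 40 min exposure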
# Method in brief: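 Rat cortical cultures, DIV 13/15, MEA; spikes detected at 8x rms noise (300-5000 Hz band-pass). Compound 0.03-40 uM, ≥3 wells each. Readout: % change in pooled inter-electrode cross-correlation area vs own baseline; DMSO negative control.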
# [10] = target: Estrogen receptor (Homo sapiens) (UniProt P03372); assay: CCTE_Deisenroth_AIME_96WELL_LUC_Active: CCTE's 96-well Estrogen Receptor Transactivation Assay with AIME metabolic competence (ERTA luciferase; metabolism positive), Deisenroth Lab (AID 2284023; active means hit-call score of the fitted dose curve at least 0.9, where 1 is the maximum)
# Method in brief: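 Chemicals pre-incubated 2 h with alginate-immobilized phenobarbital/beta-naphthoflavone-induced male Sprague Dawley rat liver S9, then medium transferred to VM7Luc4E2 cells for 24 h luciferase read-out. 10-point series 0.002 - 200 uM; fitted relative to 17beta-estradiol.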
# Sequence of Estrogen receptor (Homo sapiens) (P03372 whole entry, looked up): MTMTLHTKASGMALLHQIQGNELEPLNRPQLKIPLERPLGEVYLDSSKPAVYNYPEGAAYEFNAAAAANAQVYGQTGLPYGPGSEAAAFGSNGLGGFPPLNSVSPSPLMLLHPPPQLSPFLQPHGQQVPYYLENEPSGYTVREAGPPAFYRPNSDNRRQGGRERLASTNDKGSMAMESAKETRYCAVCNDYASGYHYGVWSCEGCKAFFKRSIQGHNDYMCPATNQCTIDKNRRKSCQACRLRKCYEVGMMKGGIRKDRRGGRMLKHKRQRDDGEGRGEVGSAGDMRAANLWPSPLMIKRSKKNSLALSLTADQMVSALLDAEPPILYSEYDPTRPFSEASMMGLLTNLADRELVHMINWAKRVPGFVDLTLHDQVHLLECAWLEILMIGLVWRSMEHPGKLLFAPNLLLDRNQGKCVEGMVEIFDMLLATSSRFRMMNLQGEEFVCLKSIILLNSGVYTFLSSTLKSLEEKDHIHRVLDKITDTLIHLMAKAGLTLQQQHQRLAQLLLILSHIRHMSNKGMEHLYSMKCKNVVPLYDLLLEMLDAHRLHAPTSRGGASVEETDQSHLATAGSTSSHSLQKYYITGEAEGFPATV
structure (smiles),measurement,setting,value
CCCCCCCC1CCC(=O)O1 (stereo not drawn),outcome,[1],inactive
same,outcome,[2],inactive
same,AC50,[3],20 µM (active)
same,outcome,[4],inactive
same,outcome,[5],inactive
same,outcome,[6],inactive
same,outcome,[7],inactive
same,outcome,[8],inactive
same,outcome,[9],inactive
O=S(=O)(O)c1ccc(N=Nc2c(O)ccc3cc(S(=O)(=O)O)ccc23)cc1,outcome,[1],inactive
same,outcome,[2],inactive
same,outcome,[3],inactive
same,outcome,[4],inactive
same,outcome,[5],inactive
same,outcome,[6],inactive
same,outcome,[7],inactive
same,outcome,[8],inactive
same,outcome,[9],inactive
CCN(CC)C(=S)SSC(=S)N(CC)CC,outcome,[10],inactive
COc1cc(C(C)C)c2c(c1)S(=O)(=O)N(COc1cc(=O)n3cccc(OCCN4CCCCC4)c3n1)C2=O,AC50,[1],5 µM (active)
same,outcome,[2],inactive
same,outcome,[3],inactive
same,AC50,[4],7.87 µM (active)
same,outcome,[5],inactive
same,AC50,[6],1.03 µM (active)
same,outcome,[7],inactive
same,outcome,[8],inactive
same,outcome,[9],inactive
Cn1c(=O)c2[nH]cnc2n(C)c1=O,outcome,[1],inactive
same,outcome,[2],inactive
same,outcome,[3],inactive
same,outcome,[4],inactive
same,outcome,[5],inactive
same,outcome,[6],inactive
same,outcome,[7],inactive
same,outcome,[8],inactive
same,outcome,[9],inactive
OCc1ccccc1,outcome,[1],inactive
same,outcome,[2],inactive
same,outcome,[3],inactive
same,outcome,[4],inactive
same,outcome,[5],inactive
same,outcome,[6],inactive
same,outcome,[7],inactive
same,outcome,[8],inactive
same,outcome,[9],inactive
CCCCC(CC)C(=O)OCCOCCOCCOC(=O)C(CC)CCCC (stereo not drawn),outcome,[1],inactive
same,outcome,[2],inactive
same,outcome,[3],inactive
same,outcome,[4],inactive
same,outcome,[5],inactive
same,outcome,[6],inactive
same,outcome,[7],inactive
same,outcome,[8],inactive
same,outcome,[9],inactive
CC[C@H](C)C(=O)O[C@H]1C[C@H](O)C=C2C=C[C@H](C)[C@H](CC[C@@H](O)C[C@@H](O)CC(=O)O)[C@H]21,outcome,[1],inactive
same,outcome,[2],inactive
same,outcome,[3],inactive
same,outcome,[4],inactive
same,outcome,[5],inactive
same,outcome,[6],inactive
same,outcome,[7],inactive
same,outcome,[8],inactive
same,outcome,[9],inactive
COCc1nnc(-c2ccc[n+]([O-])c2)n1-c1c(Cl)c(Cl)cc2[nH]c(=O)c(=O)[nH]c12,outcome,[1],inactive
same,AC50,[2],30 µM (active)
same,AC50,[3],17.2 µM (active)
same,outcome,[4],inactive
same,AC50,[5],4.76 µM (active)
same,AC50,[6],10.9 µM (active)
same,outcome,[7],inactive
same,AC50,[8],29.2 µM (active)
same,outcome,[9],inactive
CCCCCCCC/C=C\CCCCCCCC(=O)OC[C@@H](O)[C@H]1OC[C@H](O)[C@H]1O,outcome,[1],inactive
same,outcome,[2],inactive
same,outcome,[3],inactive
same,outcome,[4],inactive
same,outcome,[5],inactive
same,outcome,[6],inactive
same,outcome,[7],inactive
same,outcome,[8],inactive
same,outcome,[9],inactive
c1ccc2cc3ccccc3cc2c1,outcome,[1],inactive
same,outcome,[2],inactive
same,outcome,[3],inactive
same,outcome,[4],inactive
same,outcome,[5],inactive
same,outcome,[6],inactive
same,outcome,[7],inactive
same,AC50,[8],0.003 µM (active)
same,AC50,[9],0.00687 µM (active)
CCc1ccc(O)c(C(C)(C)C)c1,AC50,[1],30 µM (active)
same,outcome,[2],inactive
same,AC50,[3],2.12 µM (active)
same,AC50,[4],20 µM (active)
same,AC50,[5],35.3 µM (active)
same,outcome,[6],inactive
same,AC50,[7],35 µM (active)
same,outcome,[8],inactive
same,outcome,[9],inactive
Cc1ncc([C@@H](CCCCCCc2ccc3c(n2)NCCC3)CC(=O)O)cn1,outcome,[1],inactive
same,outcome,[2],inactive
same,outcome,[3],inactive
same,outcome,[4],inactive
same,outcome,[5],inactive
same,outcome,[6],inactive
same,outcome,[7],inactive
same,outcome,[8],inactive
same,outcome,[9],inactive
c1ccc(C(O[C@@H]2CCCN(CCc3ccc4c(c3)OCO4)C2)c2ccccc2)cc1,outcome,[1],inactive
same,AC50,[2],4.15 µM (active)
same,outcome,[3],inactive
same,outcome,[4],inactive
same,AC50,[5],4.49 µM (active)
same,outcome,[6],inactive
same,outcome,[7],inactive
same,outcome,[8],inactive
same,outcome,[9],inactive
COc1cc2c(c(OC)c1OC)-c1ccc(OC)c(=O)cc1[C@@H](NC(C)=O)CC2,outcome,[1],inactive
same,outcome,[2],inactive
same,outcome,[3],inactive
same,outcome,[4],inactive
same,outcome,[5],inactive
same,outcome,[6],inactive
same,AC50,[7],31.6 µM (active)
same,AC50,[8],4.03 µM (active)
same,outcome,[9],inactive
OC(CCl)CCl,outcome,[1],inactive
same,outcome,[2],inactive
same,outcome,[3],inactive
same,outcome,[4],inactive
same,outcome,[5],inactive
same,outcome,[6],inactive
same,outcome,[7],inactive
same,outcome,[8],inactive
same,outcome,[9],inactive
CC(C)C(=O)Nc1ccc([N+](=O)[O-])c(C(F)(F)F)c1,outcome,[1],inactive
same,AC50,[2],30.8 µM (active)
same,AC50,[3],6.55 µM (active)
same,outcome,[4],inactive
same,outcome,[5],inactive
same,AC50,[6],5.47 µM (active)
same,outcome,[7],inactive
same,AC50,[8],34.4 µM (active)
same,outcome,[9],inactive
CCCc1ccccc1,outcome,[1],inactive
same,outcome,[2],inactive
same,outcome,[3],inactive
same,outcome,[4],inactive
same,outcome,[5],inactive
same,outcome,[6],inactive
same,outcome,[7],inactive
same,outcome,[8],inactive
same,outcome,[9],inactive
C=CCc1cc(S(=O)(=O)c2ccc(O)c(CC=C)c2)ccc1O,outcome,[1],inactive
same,outcome,[2],inactive
same,outcome,[3],inactive
same,outcome,[4],inactive
same,outcome,[5],inactive
same,outcome,[6],inactive
same,outcome,[7],inactive
same,outcome,[8],inactive
same,outcome,[9],inactive
